Measurements published in PubChem BioAssay (NCI).
Compounds without any hit were thinned out: in the full panel of roughly 83,000, 20% have a hit.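 Values shown are percent growth following 48 h exposure of cells in 96-well plates to a single concentration of compound; below 10 was considered active.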 The source made the active and inactive calls.

The compounds below were run on SF-295 CNS (assay: NCI-60 one-dose screen, 48 h (100 = growth as untreated, 0 = no growth, -100 = all killed)). Details: 10 µM unless noted.
COc1ccc(C2=NN(c3ccc(S(N)(=O)=O)cc3)C(c3ccc(Cl)cc3)C2)c(O)c1 (stereo unspecified) was tested, and the growth was 46.3% (inactive). In the case of CC(=O)Nc1nc2c(c(N)c1C#N)C(c1cccc(Cl)c1)C1=C(CCCC1=O)N2c1sc2c(c1C#N)CCCC2 (stereo unspecified), the growth is reported as 44% (inactive). In the case of C#Cc1ccccc1NC(=O)c1sc2nc3c(cc2c1N)CCCCCC3, the growth is reported as 75.7% (inactive). For C=C(C)[C@@H]1CC[C@]2(C(=O)N3CCN(C)CC3)CC[C@]3(C)[C@H](CC[C@@H]4[C@@]5(C)C/C(=C/c6ccco6)C(=O)C(C)(C)[C@@H]5CC[C@]43C)[C@@H]12, the growth was 18.9% (inactive). With CCCCC(=O)Nc1c(C(=O)Nc2ccccc2)sc2nc3c(cc12)C(OC(=O)CCCC)CCC3 (stereo unspecified) the growth was 101% (inactive). C#CC[C@@H]1C[C@]2(C)[C@H]3CC[C@@H]4[C@H]5[C@H](C(=C)C)CC[C@]5(C(=O)O)CC[C@@]4(C)[C@]3(C)CC[C@H]2C(C)(C)[C@H]1O was tested, and the growth was 12.8% (inactive). For Cc1ccc(-c2nc(C#N)c(S(=O)(=O)N(C)CCO)o2)cc1, the growth was 104% (inactive). For FC(F)(F)c1ccc2c(Nc3cccc(C4CC(c5ccccc5)=NN4c4ccc(Cl)cc4)c3)ccnc2c1 (stereo unspecified), the growth was 57.8% (inactive). COc1ccc2nc(-c3ccc(OC)c(OC)c3)cc(-c3nnc(SCC(=O)Nc4ccc(/C(C)=N\O)cc4)n3-c3ccccc3)c2c1 was tested, and the growth was 92.9% (inactive).

What follows are compounds tested on SF-539 CNS in the same assay as above. Details: 10 µM unless noted.
CNCc1cccc2c1OCCOCCOCCN(CCN1CCOCC1)S(=O)(=O)c1ccc(cc1)-c1cnc(N)c(n1)C(=O)N2 was tested, and the growth was 24.1% (inactive). In the case of Cc1cnc(-c2ccc(-c3ccc(NC(=O)Nc4c(F)cc(F)cc4F)cc3F)c3c2C(=O)NC3)[nH]1, the growth is reported as 56.1% (inactive). With Cc1cc(C)c(NC(=O)c2sc3nc4c(cc3c2N)CCCCCC4)c(C)c1 the growth was 60% (inactive). O=C1NN(c2ccccc2)C(c2ccc3c(c2)OCO3)N2CCC[C@@H]12 (stereo partly specified) was tested, and the growth was 111% (inactive). With C=C1C(=O)O[C@H]2[C@H]1CC/C(COC(=O)CCCCCCCCC(=O)OC/C1=C/CC[C@@]3(C)O[C@H]3[C@H]3OC(=O)C(=C)[C@@H]3CC1)=C\CC[C@@]1(C)O[C@@H]21 the growth was -36.6% (active). In the case of COc1ccc(C2N(c3cc(OC)c(OC)c(OC)c3)C(=O)C2(F)F)cc1F (stereo unspecified), the growth is reported as 21.6% (inactive). In the case of C=C1C(=O)O[C@H]2[C@H]1CC/C(COC(=O)CCCCCCC(=O)OC/C1=C/CC[C@@]3(C)O[C@H]3[C@H]3OC(=O)C(=C)[C@@H]3CC1)=C\CC[C@@]1(C)O[C@@H]21, the growth is reported as 21.1% (inactive). O=c1nc(-c2ccccc2)c2cc(-c3ccc(N4CCCC4)nc3)ccc2[nH]1 was tested, and the growth was 73.8% (inactive). For O=C(Nc1nc(-c2ccccc2)cs1)c1cc(-c2ccc(Br)cc2)nc2ccccc12, the growth was 63% (inactive). For COc1ccc2nc3c(n2c1)C(=O)C(=O)c1ccccc1-3, the growth was -95.3% (active). For C=C1C(=O)O[C@H]2[C@H]1CCC(/C=N/c1ncc(Br)cc1N)=C\CC[C@@]1(C)O[C@@H]21, the growth was 25.8% (inactive). For COC(=O)c1ccc(NC(=O)CSc2nc(-c3ccc(F)cc3)nc3ccccc23)cc1, the growth was 96.9% (inactive). In the case of COc1ccc(C2C(c3ccccc3)C(=O)N2c2cc(OC)c(OC)c(OC)c2)cc1I (stereo unspecified), the growth is reported as 1.87% (active). In the case of O=[N+]([O-])c1cccc(CN(Cc2cccc([N+](=O)[O-])c2O)c2ccccc2)c1O, the growth is reported as 94.7% (inactive). Nc1c(C(=O)Nc2ccccn2)sc2nc3c(cc12)CCCCCC3 was tested, and the growth was 6.92% (active). For C[C@]12CC[C@@H]3c4ccc(O)cc4CC[C@H]3[C@@H]1C[C@H](O)C2, the growth was 73.5% (inactive). COCCOCCOCc1n(Cc2ccc3ccccc3c2)c2ccccc2[n+]1Cc1ccc2ccccc2c1 was tested, and the growth was 37.2% (inactive). COc1ccc(C(=O)c2cc(F)c(F)c(OC)c2F)cc1OC(=O)CCl was tested, and the growth was 25.6% (inactive). With Nc1cccc(C(=O)Nc2ccc3c(O)c(N=Nc4ccc(N=Nc5ccc(S(=O)(=O)O)cc5)cc4)c(S(=O)(=O)O)cc3c2)c1 the growth was 99.9% (inactive). With O=C(Nc1ccccc1)NS(=O)(=O)c1c[nH]c(=S)[nH]c1=O the growth was 99.8% (inactive). With CC(C)CSc1nc(Nc2ccccc2)c(C#N)c(-c2ccc(F)cc2)n1 the growth was 22.4% (inactive). CC(C)(C#N)c1cc(F)cc(C(=O)Nc2cc(Nc3ncccc3-c3ncnc4nc[nH]c34)ccc2F)c1 was tested, and the growth was 20.8% (inactive). With COc1c(O)cc2oc3cc(O[C@@H]4OC(C)[C@@H](O)[C@H](O)C4O)c(CC=C(C)C)c(O)c3c(=O)c2c1CC=C(C)C (stereo partly specified) the growth was 99% (inactive). For O=C(CCCC(=O)Nc1ccc(-n2nnc3cc(Cl)c(Cl)cc32)cc1)Nc1ccc(-n2nnc3cc(Cl)c(Cl)cc32)cc1, the growth was 56.7% (inactive). With Cn1cc(-c2ccc3c(c2)ncn3-c2ccc(CC(=O)Nc3cc(C(C)(C)C)on3)cc2)cn1 the growth was -15.8% (active). In the case of CCC1S/C(=N\N=C(/C)c2ccc[nH]2)N(c2ccccc2)C1=O (stereo unspecified), the growth is reported as 119% (inactive). For CC(=O)ON1CCCC(P(=O)(OCOC(=O)C(C)(C)C)OCOC(=O)C(C)(C)C)C1=O (stereo unspecified), the growth was 11.3% (inactive). With Cc1cccc(C)c1Nc1nnc(-c2ccc(F)cc2)o1 the growth was 99.7% (inactive). In the case of COc1ccc(C2=NN(c3ccc(S(N)(=O)=O)cc3)C(c3ccc(Cl)cc3)C2)c(O)c1 (stereo unspecified), the growth is reported as 89.9% (inactive). CC(=O)Nc1nc2c(c(N)c1C#N)C(c1cccc(Cl)c1)C1=C(CCCC1=O)N2c1sc2c(c1C#N)CCCC2 (stereo unspecified) was tested, and the growth was 65% (inactive). In the case of C#Cc1ccccc1NC(=O)c1sc2nc3c(cc2c1N)CCCCCC3, the growth is reported as 62.2% (inactive). For C=C(C)[C@@H]1CC[C@]2(C(=O)N3CCN(C)CC3)CC[C@]3(C)[C@H](CC[C@@H]4[C@@]5(C)C/C(=C/c6ccco6)C(=O)C(C)(C)[C@@H]5CC[C@]43C)[C@@H]12, the growth was 62% (inactive). For CCCCC(=O)Nc1c(C(=O)Nc2ccccc2)sc2nc3c(cc12)C(OC(=O)CCCC)CCC3 (stereo unspecified), the growth was 94.7% (inactive). For C#CC[C@@H]1C[C@]2(C)[C@H]3CC[C@@H]4[C@H]5[C@H](C(=C)C)CC[C@]5(C(=O)O)CC[C@@]4(C)[C@]3(C)CC[C@H]2C(C)(C)[C@H]1O, the growth was 53.8% (inactive). With Cc1ccc(-c2nc(C#N)c(S(=O)(=O)N(C)CCO)o2)cc1 the growth was 43% (inactive). With FC(F)(F)c1ccc2c(Nc3cccc(C4CC(c5ccccc5)=NN4c4ccc(Cl)cc4)c3)ccnc2c1 (stereo unspecified) the growth was 86.9% (inactive). COc1ccc2nc(-c3ccc(OC)c(OC)c3)cc(-c3nnc(SCC(=O)Nc4ccc(/C(C)=N\O)cc4)n3-c3ccccc3)c2c1 was tested, and the growth was 81.3% (inactive).
